# Test results: PubChem BioAssay (NCI)
# Compounds without any hit were thinned out: in the full panel of roughly 83,000, 20% have a hit.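 Single-concentration screen, 48 h exposure, 96-well plates. Endpoint: percent growth. Below 10 = active.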 Active and inactive are the calls of the source.
# System: HL-60(TB) leukemia
# Test: NCI-60 one-dose screen, 48 h (100 = growth as untreated, 0 = no growth, -100 = all killed)
# Conditions: 10 µM unless noted
row,SMILES,growth
1,CN(C)CC(O)c1ccc2cc(Br)c3ccccc3c2c1 (stereo unspecified),43.7% (inactive)
2,COc1cc(C2CC(=O)Nc3c2c(C)nn3-c2nc3ccccc3[nH]2)c(OC)c2c1OCO2 (stereo unspecified),26.2% (inactive)
3,Cc1ccc(N)cc1CN1C(=O)c2ccccc2C1=O,107% (inactive)
4,Cn1cc(-c2nc(-c3cn(C)c4ncccc34)cs2)c2cc(F)ccc21,30.7% (inactive)
5,COc1ccc(Nc2nc(Nc3cc(C)[nH]n3)c3cc(OC)c(OC)cc3n2)cc1,-50.5% [20 µM] (active)
6,CC(=O)OCC1=CC2OC(=O)C3=COC(OC4OC(CO)C(O)C(O)C4O)C1C32 (stereo unspecified),120% (inactive)
7,O=S(=O)(c1cccc(NC2=Nc3cccc4cccc2c34)c1)N1CCCC1,60.8% (inactive)
8,COc1cc(C(=O)/C=C/c2cc(-c3cc(OC)c(OC)c(OC)c3)n[nH]2)cc(OC)c1OC,0.291% (active)
9,COc1cccc(Nc2ncnc3cc(NC(=O)CCl)ccc23)c1,-49.7% (active)
10,COc1ccc2oc(=O)cc(C(c3ccc[nH]3)c3ccc[nH]3)c2c1,-20.2% (active)
11,Cc1c(C)c(C)c([N+](=O)[O-])c([N+](=O)[O-])c1C,109% (inactive)
12,C=C1C(=O)O[C@H]2[C@H]1CC/C(COC(=O)NCC(C)c1ccc(CC(C)C)cc1)=C\CC[C@@]1(C)O[C@@H]21 (stereo partly specified),-29.8% (active)
13,COc1ccc(C(=O)CSc2nccc(Nc3ccc(C(=O)O)cc3)n2)cc1,99.5% (inactive)
14,Nc1cc2c(cc1Cl)C(=O)c1ccccc1C2=O,81% (inactive)
15,Cc1cc(CSc2ccc(Cl)cc2)ccc1N,3.9% (active)
16,COc1ccc(-c2ncnc3c2ncn3CC#CCCl)cc1,48.8% (inactive)
17,CCOC(=O)C1=C(c2ccccc2)N=C2SC=C(c3ccc(Cl)cc3)N2C1c1ccc(Br)cc1 (stereo unspecified),55.2% (inactive)
18,Fc1ccc(-c2nnc(N3CCOCC3)c3ccccc23)cc1,264% (inactive)

row,SMILES,growth
1,Nc1ccc(C(OC(=O)c2cc3ccccc3c(Cc3c(O)c(C(=O)OC(c4ccc(N)cc4)(c4ccc(N)cc4)c4ccc(N)cc4)cc4ccccc34)c2O)(c2ccc(N)cc2)c2ccc(N)cc2)cc1,4.23% (active)
2,c1cc2ccc3cc2cc1CNCCN1CCNCc2ccc4ccc(cc4c2)CNCCN(CCNC3)CCNCc2ccc3ccc(cc3c2)CNCC1,-38.7% (active)
3,Cc1cccc(Cc2cnc(NC(=O)CCCOc3ccc(Cl)cc3)s2)c1,-34.2% (active)
4,COC(=O)CC[C@@H](C)[C@H]1CC[C@H]2[C@@H]3CC[C@@H]4C[C@H](O)CC[C@]4(C)[C@H]3C[C@H](O)[C@]12C,96.9% (inactive)
5,COc1ccc(-c2nc3sccn3c2-c2ccnc(S(C)(=O)=O)n2)cc1,55.4% (inactive)
6,COc1ccc(CCNc2nc(SC)nc(-c3cccc([N+](=O)[O-])c3)c2C#N)cc1OC,120% (inactive)
7,COc1cc2cc(Oc3ccc(NC(=O)c4cc(C(F)(F)F)cc(C(F)(F)F)c4)cc3)c(C)nc2cc1OC,50.4% (inactive)
8,COc1cc(-c2cc(/C=C/C(=O)c3ccc4c(c3)OCO4)[nH]n2)cc(OC)c1OC,91.3% (inactive)
9,COc1cc(/C=C2\C(=O)Nc3ccccc32)cc(OC)c1O,1.88% (active)
10,Cn1ncc(CC(=O)O)c1-n1nnc2cc(Cl)ccc2c1=O,97.2% (inactive)
11,CC[C@H]1OC(=O)[C@H](C)[C@@H](O[C@H]2C[C@@](C)(OC)[C@@H](O)[C@H](C)O2)[C@H](C)[C@@H](O[C@@H]2O[C@H](C)C[C@H](N(C)C)[C@H]2O)[C@](C)(O)C[C@H](C)CN(C)[C@H](C)[C@@H](O)[C@]1(C)O,89.9% (inactive)
12,CCn1cc(-c2ccnc(NCCNS(=O)(=O)c3cccc4ccccc34)c2)c(-c2cccc(O)c2)n1,103% (inactive)
13,Cc1nn(-c2ccccc2)c(Cl)c1/C=C/C(=O)c1ccc(F)cc1,47.1% (inactive)
14,COc1ccc(-c2nc(/C=N/Nc3cc(C)nc4ccc(Br)cc34)c(C)o2)cc1,-51.5% (active)
15,Fc1ccc(NCCS)cc1,100% (inactive)
16,CNC(C)[C@H]1CCC2C3CC=C4C(=O)[C@@H](NC(=O)C=C(C)C)CC[C@]4(C)C3CC[C@@]21C (stereo partly specified),-67% (active)
17,Cc1nn(CC(=O)O)c2c1C(=O)CC(C)(C)C2,100% (inactive)
18,COc1cc(/C=C2\CCCC3C2=Nc2ccccc2NC3c2cc(OC)c(OC)c(OC)c2)cc(OC)c1OC (stereo unspecified),1.55% (active)
